Screening data deposited in PubChem by several laboratories.
BoNT F protease: blocks Botulinum neurotoxin F light chain protease; Multiplex microsphere protease cleavage assay, flow cytometry; inhibition, % at 10 µM; actives 0.22% (n = 360,000); in the data active means inhibition above about 35%, passing the limit was not always enough; inconclusive means no clear call, values can overlap the other calls; further: plate controls were buffer without enzyme for full effect and enzyme alone for no effect
Bead autofluor: compound fluorescence in toxin protease inhibitor counterscreen | actives 3.1% (n = 360,000) | compound autofluorescence counterscreen, microsphere flow cytometry; stronger effect = higher value | fluorescence intensity (concentration not given with the values); in the data active means fluorescence intensity above about 16000; inconclusive means no clear call, values can overlap the other calls
Anthrax LF prot: anthrax lethal factor protease inhibition | AID 588501 | inhibition, % at 10 µM | multiplex microsphere protease cleavage assay, LF | actives 0.12% (n = 360,000) | P15917; further: plate controls were buffer without enzyme for full effect and enzyme alone for no effect
Target sequence (P15917 whole entry, looked up): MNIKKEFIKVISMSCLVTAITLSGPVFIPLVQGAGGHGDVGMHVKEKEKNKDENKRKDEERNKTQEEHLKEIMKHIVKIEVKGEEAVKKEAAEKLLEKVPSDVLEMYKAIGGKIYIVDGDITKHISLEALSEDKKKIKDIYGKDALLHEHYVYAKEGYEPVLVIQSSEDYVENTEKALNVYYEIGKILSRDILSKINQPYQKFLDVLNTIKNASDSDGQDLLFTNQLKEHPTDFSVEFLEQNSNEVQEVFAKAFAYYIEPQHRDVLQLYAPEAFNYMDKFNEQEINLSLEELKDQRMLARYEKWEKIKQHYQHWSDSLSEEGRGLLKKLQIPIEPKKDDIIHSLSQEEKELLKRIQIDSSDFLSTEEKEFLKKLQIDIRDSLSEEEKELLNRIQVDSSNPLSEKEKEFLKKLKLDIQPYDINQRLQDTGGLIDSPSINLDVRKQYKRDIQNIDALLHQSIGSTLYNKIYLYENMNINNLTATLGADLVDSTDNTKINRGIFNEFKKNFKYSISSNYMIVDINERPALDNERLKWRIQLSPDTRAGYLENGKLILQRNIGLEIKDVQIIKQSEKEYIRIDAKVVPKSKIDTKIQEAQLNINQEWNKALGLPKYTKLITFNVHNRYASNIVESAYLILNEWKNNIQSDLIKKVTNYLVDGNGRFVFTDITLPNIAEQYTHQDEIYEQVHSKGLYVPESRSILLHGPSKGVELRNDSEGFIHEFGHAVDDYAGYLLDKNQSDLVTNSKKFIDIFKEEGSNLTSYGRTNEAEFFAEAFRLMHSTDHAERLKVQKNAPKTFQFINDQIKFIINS
SARS 3CLpro inh: SARS-CoV 3CLpro protease inhibition | P0C6X7 | recombinant SARS-CoV 3CLpro, quenched FRET peptide cleavage | inhibition, % at 6 µM | actives 0.14% (n = 290,000) | AID 1706; in the data active means inhibition above about 12%
BoNT-A LC inh2: blocks Botulinum neurotoxin A light chain protease; multiplex microsphere protease substrate cleavage, flow cytometry; inhibition, % at 10 µM; actives 0.17% (n = 360,000); AID 588499; further: plate controls were buffer without enzyme for full effect and enzyme alone for no effect
* = called active by the depositor; ? = inconclusive; / = no result given. Compounds with a hit are over-represented: about 3.5% of the library has one in this group of screens. Unless noted, no stated cut-off is given here; in the data, active means inhibition above about 30%; inconclusive means no clear call, values can overlap the other calls; inactive means below that.

SMILES | BoNT F protease | Bead autofluor | Anthrax LF prot | SARS 3CLpro inh | BoNT-A LC inh2
CC1=NN(C(=O)Cc2ccc([N+](=O)[O-])cc2)C(O)(c2ccccc2)C1 (configuration not stated) | 7 | 9132 | 0 | 7 | 1
CC(=O)c1ccc(NC(=O)C(C)Sc2nnnn2C)cc1 (configuration not stated) | -6 | 23749* | 0 | -6 | -4
CC(=O)CSc1nnc(-c2ccc(S(=O)(=O)N3CCOCC3)cc2)n1C | 3 | 6054 | -1 | -1 | -1
Cc1noc(NS(=O)(=O)c2ccc(NC(=O)CC(C)C)cc2)c1C | 5 | 5670 | 0 | 5 | 0
COc1cccc(N2C(=O)CC(N3CCC(C(N)=O)(N4CCCCC4)CC3)C2=O)c1 (configuration not stated) | -10 | 26152* | -3 | 0 | -8
COCCCn1c(C(C)C)nc2oc3cc(OC)ccc3c(=O)c2c1=O | 1 | 20914* | 0 | 1 | -1
COc1cc(C2Nc3ccc4ccccc4c3C3=C2C(=O)CC(C)(C)C3)ccc1OCC(=O)O (configuration not stated) | 8 | 3383 | 0 | -2 | 0
C=CCN1C(=O)C2(c3ccccc31)C1CCCC=C1C(C#N)=C(N)C2(C#N)C#N (configuration not stated) | 3 | 9585 | 0 | 1 | 0
Fc1ccc(NC(=S)N/N=C/c2cccc(Br)c2)c(F)c1 | -4 | 20663* | 0 | 1 | ?
CCC(C)[C@H](NC(=O)[C@@H]1Cc2ccccc2CN1)C(=O)NCc1ccc(OC)cc1 (some centres not stated) | -17 | 4343 | 0 | 0 | 0
Cc1ccsc1C(=O)OCC(=O)N(Cc1ccccc1)C(C)C | -2 | 4238 | -5 | / | 0
COc1cccc(C(=O)C2CN(C)CC2c2ccc(Cl)cc2)c1 (configuration not stated) | -4 | 5452 | -3 | 2 | -1
CCCC(C(=O)NC1CCCC1)N(C(=O)Cn1nnc(-c2ccc(C)o2)n1)c1ccccc1F (configuration not stated) | 31 | 3355 | 10 | 6 | 2
NC(=O)CSc1nnc(Cn2c(=O)sc3ccccc32)n1-c1cccc(Cl)c1 | 1 | 16396* | -2 | 2 | 0
O=C(CNc1cccc2ccccc12)N/N=C/c1ccc([N+](=O)[O-])o1 | -3 | 2098 | -2 | 11 | -1
CCCNC(=O)Nc1ccc2c(c1)N(C)C(=O)c1ccccc1S2 | -3 | 16271* | -2 | -1 | 1
COc1cc(C(=O)NNC(=O)C2CCCC2)cc(OC)c1OC | -3 | 6131 | -2 | 2 | -3
CC1(C(=O)NC23CC4CC(CC(C4)C2)C3)CC1(Cl)Cl (configuration not stated) | 6 | 11276 | 1 | 1 | 0
COc1ccc(N=c2oc3c(OC)cccc3cc2C(=O)NCc2ccco2)cc1OC | -1 | 19539* | -7 | 4 | ?
COc1ccc(N(CC(=O)NCC2CCCO2)S(=O)(=O)c2ccc(C)cc2)cc1OC (configuration not stated) | -1 | 16225* | 0 | 6 | 0
CN(C(=O)COc1ccccc1)C1CCS(=O)(=O)C1 (configuration not stated) | 1 | 2490 | 0 | -2 | 0
CC(C)c1ccc(OCC(=O)NC(Cc2c[nH]c3ccccc23)C(=O)O)cc1 (configuration not stated) | -1 | 4598 | 1 | 1 | 0
Cn1nc(-c2ccccc2)c(C(O)c2ccc(Cl)cc2)c1Cl (configuration not stated) | -2 | 24423* | -1 | 7 | -1
CC(C)CCN(C(=O)Nc1ccccc1)C(C)c1cccs1 (configuration not stated) | -5 | 20892* | -3 | 3 | -1
CCOC(=O)CSc1nc2ccccc2c(=O)n1Cc1ccco1 | -4 | 7993 | 1 | 2 | 0
SMILES | BoNT F protease | Bead autofluor | Anthrax LF prot | SARS 3CLpro inh | BoNT-A LC inh2
CCOc1cccc(OCCNC2CCCC2)c1 | 5 | 3611 | 5 | 3 | 0
O=C(Nc1cc(Cl)cc(Cl)c1)c1cnn2cccnc12 | -3 | 4454 | -3 | 2 | 0
Cc1sc(-n2c(C)cc(C=C3C(=O)NC(=O)NC3=O)c2C)c(C#N)c1C | / | / | / | 10 | /
COc1ccccc1CNC(=O)C1CCN(C(=O)N(C)C)CC1 | 1 | 20518* | -2 | -1 | 0
Cc1ccc(/C=N/n2c(C)n[nH]c2=S)o1 | 3 | 22498* | 0 | 4 | 1
CCCCC(=O)Nc1cccc(NC(=O)c2ccc(Br)cc2)c1 | -4 | 24448* | 0 | 6 | -2
O=C(O)c1ccc(Sc2nnc(-c3cccc(Br)c3)o2)c([N+](=O)[O-])c1 | -3 | 22792* | -3 | 6 | ?
CC1(C)Cc2nc3sc4c(=O)n(CC(N)=O)cnc4c3cc2CO1 | 3 | 2937 | -2 | 1 | 0
CCOC(=O)c1c(NC(=O)Nc2cccc(Cl)c2)sc(C)c1C | -4 | 23460* | -5 | 3 | -2
COc1cc(C(=S)N2CCCC2)cc(OC)c1O | -1 | 20756* | -2 | -8 | 0
CCOC(=O)c1ccc(NC(=O)Nc2cc(C)on2)cc1 | 1 | 16267* | -3 | -3 | 0
N/C(=N\OC(=O)c1cccc2ccccc12)c1cccc([N+](=O)[O-])c1 | 0 | 16600* | -1 | 4 | -1
CCCOc1ccc(C(=O)OCC(=O)c2c(N)n(C)c(=O)n(C)c2=O)cc1OCC | 0 | 2996 | 0 | 4 | 0
O=C(CCCc1cccs1)Nc1nc2c(s1)CCCC2 | 1 | 8975 | 6 | 1 | 2
CN1CCc2c(c3c(n2C)CCN(C)C3c2ccc(F)cc2)C1c1ccc(F)cc1 (configuration not stated) | -1 | 8152 | -2 | -2 | 0
Nc1c(C(=O)N2CCCCC2)sc(=S)n1-c1ccccc1 | -2 | 21338* | 0 | -9 | -1
CCc1nc2c(OCc3ccc4c(c3)OCO4)cccn2c1N(C=O)Cc1ccccc1 | -6 | 3954 | 2 | / | 0
CCCc1cc(=O)[nH]c(/N=C(\N)Nc2ccccc2)n1 | -1 | 9496 | -5 | 1 | 1
CN1CCC(N2CC3CC(C2)c2cccc(=O)n2C3)CC1 (configuration not stated) | -6 | 24622* | 0 | 2 | -2
CCOc1ccc(-n2c(Cc3cc(=O)[nH]c(=O)[nH]3)nnc2SCC)cc1 | 4 | 19071* | 0 | 1 | ?
CC(C)Cc1nnc(NS(=O)(=O)Cc2ccccc2)s1 | 8 | 21019* | 2 | -2 | 7
CCC1Oc2ccc(C)cc2N(CC(=O)N(Cc2cccnc2)Cc2cccc(F)c2)C1=O (configuration not stated) | -19 | 10641 | -5 | 1 | -2
Cc1oc2c(cc(NS(=O)(=O)c3ccc4c5c(cccc35)C(=O)N4)c3ccccc32)c1C(=O)OC(C)C | 1 | 19667* | 1 | -3 | 2
O=C1/C(=C/C=C/c2ccccc2)Oc2c1ccc(O)c2CN1CCN(CCO)CC1 | 4 | 4760 | 0 | 3 | 1
COC(=O)N1CCCc2cc(C)ccc21 | -2 | 4579 | -3 | 6 | -1
Cc1cc(=O)[nH]c(SCc2cccc(Br)c2)n1 | 3 | 2170 | -1 | 6 | 1
CCCCCCCCN1C(=O)[C@H](CC(=O)N2CCC(c3ccccc3)CC2)C[C@@]2(C(=O)OC)CCCCC=C12 | -2 | 5754 | -4 | / | 0
O=c1nc(-c2ccccc2)n(-c2ccccc2)c2ncccc12 | -7 | 9325 | -1 | 4 | 0
CN(C)C(CNC(=O)c1ccc2nc[nH]c2c1)c1ccccc1 (configuration not stated) | -7 | 3967 | -4 | 3 | 0
Cc1ccc(NC(=S)Nc2cc(C(=O)O)ccc2N2CC3CC(C2)c2cccc(=O)n2C3)cc1C (configuration not stated) | -10 | 3566 | 0 | 1 | 0
